# Assay results reported in the supplement of paper PMC12494721.
# Structures can show the parent of a compound that is named as a salt.
# Key:
# Conditions in all cases: incubation time: 27 h, anaerobic, 37 °C;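 for the amine columns active = adjusted P below 0.05 in both replicates with a change the same way and a mean fold change under 0.8 or over 1.25; inactive = the rest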
# [1] = system: Clostridium sporogenes DSM 1664; assay: growth (OD595) fold change vs plate DMSO controls (fold change (ratio)); higher = more growth
# Procedure, shortened: (§1)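 Anaerobic 27 h, 37 °C mGAM 96-well cultures were shaken, then read for absorbance at 595 nm. Values were blank-subtracted and corrected for compound background using 20 µM compound solutions in water. A calibration factor of 5 converted them to OD. Growth is the fold change versus the median of plate DMSO controls. Fold changes above 1.5 were set to NA, and values are the mean of 2 biological replicates.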
# [2] = system: Escherichia coli IAI1; assay: as above
# Procedure, shortened: as §1
# [3] = system: Klebsiella aerogenes DSM 30053; assay: as above
# Procedure, shortened: as §1
# [4] = system: Ruminococcus gnavus DSM 108212; assay: as above
# Procedure, shortened: as §1
# [5] = system: Klebsiella aerogenes DSM 30053; assay: fold change of Histamine concentration vs plate DMSO controls (fold change (ratio)); higher = more amine produced, active = hit call of the paper (significant change in both replicates, either direction)
# Procedure, shortened: (§2)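 Using LC–triple-quadrupole MS with dynamic MRM, amines were quantified against external calibration curves and corrected for drift within each batch. Samples were whole anaerobic mGAM cultures of four gut strains, grown 27 h at 37 °C from OD 0.1 before 1:1 dilution, extracted with cold acetonitrile/methanol containing 0.1% formic acid and centrifuged. Compounds were present at 20 µM final (sweeteners at 50 µM final). The numbers are fold changes versus plate DMSO controls, each the mean of 2 biological replicates.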
# [6] = system: Clostridium sporogenes DSM 1664; assay: fold change of Tryptamine concentration vs plate DMSO controls (fold change (ratio)); higher = more amine produced, active = hit call of the paper (significant change in both replicates, either direction)
# Procedure, shortened: as §2
# [7] = system: Ruminococcus gnavus DSM 108212; assay: as above
# Procedure, shortened: as §2
# [8] = system: Escherichia coli IAI1; assay: fold change of Putrescine concentration vs plate DMSO controls (fold change (ratio)); higher = more amine produced, active = hit call of the paper (significant change in both replicates, either direction)
# Procedure, shortened: as §2
# [9] = system: Klebsiella aerogenes DSM 30053; assay: as above
# Procedure, shortened: as §2
# [10] = system: Escherichia coli IAI1; assay: fold change of Cadaverine concentration vs plate DMSO controls (fold change (ratio)); higher = more amine produced, active = hit call of the paper (significant change in both replicates, either direction)
# Procedure, shortened: as §2
# [11] = system: Klebsiella aerogenes DSM 30053; assay: as above
# Procedure, shortened: as §2
# [12] = system: Ruminococcus gnavus DSM 108212; assay: fold change of 2-Phenylethylamine concentration vs plate DMSO controls (fold change (ratio)); higher = more amine produced, active = hit call of the paper (significant change in both replicates, either direction)
# Procedure, shortened: as §2
smiles,measurement,setting,value
CCCCOc1cc(C(=O)OCCN(CC)CC)ccc1N [Benoxinate hydrochloride] (20 µM),growth,[1],1.06
same,growth,[2],0.951
same,growth,[3],0.988
same,growth,[4],1.01
same,fold change of Histamine concentration,[5],1.05 (inactive)
same,fold change of Tryptamine concentration,[6],0.997 (inactive)
same,fold change of Tryptamine concentration,[7],1.04 (inactive)
same,fold change of Putrescine concentration,[8],0.973 (inactive)
same,fold change of Putrescine concentration,[9],1.01 (inactive)
same,fold change of Cadaverine concentration,[10],0.978 (inactive)
same,fold change of Cadaverine concentration,[11],0.998 (inactive)
same,fold change of 2-Phenylethylamine concentration,[12],1.04 (inactive)
CN(CCCCCCCCCCN(C)C(=O)Oc1cccc([N+](C)(C)C)c1)C(=O)Oc1cccc([N+](C)(C)C)c1 [Demecarium bromide] (20 µM),growth,[1],0.744
same,growth,[2],0.974
same,growth,[3],1.04
same,growth,[4],0.614
same,fold change of Histamine concentration,[5],0.986 (inactive)
same,fold change of Tryptamine concentration,[6],0.871 (inactive)
same,fold change of Tryptamine concentration,[7],1.06 (inactive)
same,fold change of Putrescine concentration,[8],0.987 (inactive)
same,fold change of Putrescine concentration,[9],1.01 (inactive)
same,fold change of Cadaverine concentration,[10],1.03 (inactive)
same,fold change of Cadaverine concentration,[11],1.01 (inactive)
same,fold change of 2-Phenylethylamine concentration,[12],1.06 (inactive)
CN(C)CCc1c[nH]c2ccc(C[C@H]3COC(=O)N3)cc12 [Zolmitriptan] (20 µM),growth,[1],1.04
same,growth,[2],1.06
same,growth,[3],1.01
same,growth,[4],0.975
same,fold change of Histamine concentration,[5],1.01 (inactive)
same,fold change of Tryptamine concentration,[6],1.04 (inactive)
same,fold change of Tryptamine concentration,[7],1.04 (inactive)
same,fold change of Putrescine concentration,[8],1.01 (inactive)
same,fold change of Putrescine concentration,[9],1.01 (inactive)
same,fold change of Cadaverine concentration,[10],1.01 (inactive)
same,fold change of Cadaverine concentration,[11],0.993 (inactive)
same,fold change of 2-Phenylethylamine concentration,[12],1.06 (inactive)
CC1Cc2ccccc2N1NC(=O)c1ccc(Cl)c(S(N)(=O)=O)c1 (centres undefined) [Indapamide] (20 µM),growth,[1],1.04
same,growth,[2],1.02
same,growth,[3],0.929
same,growth,[4],0.659
same,fold change of Histamine concentration,[5],1 (inactive)
same,fold change of Tryptamine concentration,[6],1.01 (inactive)
same,fold change of Tryptamine concentration,[7],1.01 (inactive)
same,fold change of Putrescine concentration,[8],1 (inactive)
same,fold change of Putrescine concentration,[9],1 (inactive)
same,fold change of Cadaverine concentration,[10],0.977 (inactive)
same,fold change of Cadaverine concentration,[11],1 (inactive)
same,fold change of 2-Phenylethylamine concentration,[12],1.03 (inactive)
Clc1ccccc1C(c1ccccc1)(c1ccccc1)n1ccnc1 [Clotrimazole] (20 µM),growth,[1],0.97
same,growth,[2],0.974
same,growth,[3],0.998
same,growth,[4],0.513
same,fold change of Histamine concentration,[5],0.999 (inactive)
same,fold change of Tryptamine concentration,[6],0.977 (inactive)
same,fold change of Tryptamine concentration,[7],0.887 (inactive)
same,fold change of Putrescine concentration,[8],0.997 (inactive)
same,fold change of Putrescine concentration,[9],1.02 (inactive)
same,fold change of Cadaverine concentration,[10],0.955 (inactive)
same,fold change of Cadaverine concentration,[11],1.01 (inactive)
same,fold change of 2-Phenylethylamine concentration,[12],0.929 (inactive)
O=C(O)c1ccccc1OP(=O)(O)O [Fosfosal] (20 µM),growth,[1],0.91
same,growth,[2],1.01
same,growth,[3],1.01
same,growth,[4],1.17
same,fold change of Histamine concentration,[5],0.997 (inactive)
same,fold change of Tryptamine concentration,[6],1.05 (inactive)
same,fold change of Tryptamine concentration,[7],1.03 (inactive)
same,fold change of Putrescine concentration,[8],0.942 (inactive)
same,fold change of Putrescine concentration,[9],1 (inactive)
same,fold change of Cadaverine concentration,[10],0.995 (inactive)
same,fold change of Cadaverine concentration,[11],0.995 (inactive)
same,fold change of 2-Phenylethylamine concentration,[12],1.04 (inactive)
C[C@@H](c1ncncc1F)[C@](O)(Cn1cncn1)c1ccc(F)cc1F [Voriconazole] (20 µM),growth,[1],0.883
same,growth,[2],0.997
same,growth,[3],1.02
same,growth,[4],0.932
same,fold change of Histamine concentration,[5],0.988 (inactive)
same,fold change of Tryptamine concentration,[6],1.07 (inactive)
same,fold change of Tryptamine concentration,[7],1.01 (inactive)
same,fold change of Putrescine concentration,[8],1.02 (inactive)
same,fold change of Putrescine concentration,[9],0.999 (inactive)
same,fold change of Cadaverine concentration,[10],0.988 (inactive)
same,fold change of Cadaverine concentration,[11],1 (inactive)
same,fold change of 2-Phenylethylamine concentration,[12],0.991 (inactive)
CCN(CC)CCOC(=O)C1(c2ccc([N+](=O)[O-])cc2)CCCC1 [Nitrocaramiphen hydrochloride] (20 µM),growth,[1],0.793
same,growth,[2],1.07
same,growth,[3],0.995
same,growth,[4],1.02
same,fold change of Histamine concentration,[5],1.03 (inactive)
same,fold change of Tryptamine concentration,[6],0.949 (inactive)
same,fold change of Tryptamine concentration,[7],1.04 (inactive)
same,fold change of Putrescine concentration,[8],1.03 (inactive)
same,fold change of Putrescine concentration,[9],0.982 (inactive)
same,fold change of Cadaverine concentration,[10],1.03 (inactive)
same,fold change of Cadaverine concentration,[11],0.98 (inactive)
same,fold change of 2-Phenylethylamine concentration,[12],0.995 (inactive)
O=C(O)CCCC[C@@H]1SC[C@@H]2NC(=O)N[C@@H]21 [Biotin] (20 µM),growth,[1],1.02
same,growth,[2],0.975
same,growth,[3],0.981
same,growth,[4],1.12
same,fold change of Histamine concentration,[5],1.02 (inactive)
same,fold change of Tryptamine concentration,[6],0.954 (inactive)
same,fold change of Tryptamine concentration,[7],1.03 (inactive)
same,fold change of Putrescine concentration,[8],0.982 (inactive)
same,fold change of Putrescine concentration,[9],1.02 (inactive)
same,fold change of Cadaverine concentration,[10],1.01 (inactive)
same,fold change of Cadaverine concentration,[11],0.997 (inactive)
same,fold change of 2-Phenylethylamine concentration,[12],1.06 (inactive)
C=CCOC(Cn1ccnc1)c1ccc(Cl)cc1Cl (centres undefined) [Enilconazole] (20 µM),growth,[1],1.05
same,growth,[2],0.989
same,growth,[3],0.991
same,growth,[4],0.919
same,fold change of Histamine concentration,[5],0.966 (inactive)
same,fold change of Tryptamine concentration,[6],1.19 (inactive)
same,fold change of Tryptamine concentration,[7],1.15 (inactive)
same,fold change of Putrescine concentration,[8],0.862 (inactive)
same,fold change of Putrescine concentration,[9],1.01 (inactive)
same,fold change of Cadaverine concentration,[10],0.939 (inactive)
same,fold change of Cadaverine concentration,[11],1.13 (inactive)
same,fold change of 2-Phenylethylamine concentration,[12],1.56 (active)
Cc1c(-c2ccccc2)oc2c(C(=O)OCCN3CCCCC3)cccc2c1=O [Flavoxate hydrochloride] (20 µM),growth,[1],1.09
same,growth,[2],1.01
same,growth,[3],1.06
same,growth,[4],1.14
same,fold change of Histamine concentration,[5],1.01 (inactive)
same,fold change of Tryptamine concentration,[6],1.05 (inactive)
same,fold change of Tryptamine concentration,[7],1.03 (inactive)
same,fold change of Putrescine concentration,[8],1 (inactive)
same,fold change of Putrescine concentration,[9],1 (inactive)
same,fold change of Cadaverine concentration,[10],1.03 (inactive)
same,fold change of Cadaverine concentration,[11],1 (inactive)
same,fold change of 2-Phenylethylamine concentration,[12],1.02 (inactive)
COc1ccc(CN2CCN(C(c3ccc(F)cc3)c3ccc(F)cc3)CC2)c(OC)c1OC [Lomerizine dihydrochloride] (20 µM),growth,[1],1.02
same,growth,[2],1.08
same,growth,[3],1.04
same,growth,[4],0.769
same,fold change of Histamine concentration,[5],0.983 (inactive)
same,fold change of Tryptamine concentration,[6],1.08 (inactive)
same,fold change of Tryptamine concentration,[7],0.781 (inactive)
same,fold change of Putrescine concentration,[8],1.09 (inactive)
same,fold change of Putrescine concentration,[9],1.01 (inactive)
same,fold change of Cadaverine concentration,[10],0.984 (inactive)
same,fold change of Cadaverine concentration,[11],1.01 (inactive)
same,fold change of 2-Phenylethylamine concentration,[12],0.87 (inactive)
